The whole screen tested about 48,000 compounds, of which about 13,000 (27%) showed an effect of 50% or more. Some of the results follow.
Test system: Wolbachia pipientis
Assay: Anti-Wolbachia Cell-Based Screen
Assay type: functional
Set-up: scale not given: in the data most compounds retested in dose-response had high values
Conditions: 5 µM

Row | Structure (SMILES) | Percent Effect
1 | Cn1cccc1C(=O)N[C@H]1CN(Cc2ccoc2)[C@@H]2CCCO[C@H]12.O=C(O)C(F)(F)F | 107.4%
2 | CS(=O)(=O)c1ccc(O[C@H]2COCCN(C(=O)c3ccno3)C2)cc1 | -17.98%
3 | COc1ccc(CC2CCCN2CCCC#N)cc1 (stereo not drawn) | 3.146%
4 | CNC(=O)CCc1cc(C)nc(C2CCCCN2)n1 (stereo not drawn) | 122.2%
5 | COc1ccc2c(C)c(C(=O)NC3CCN(S(C)(=O)=O)CC3)oc2c1 | 1.038%
6 | O=C(NCCSC1CCCC1)c1cc(Cl)ccn1 | 3.584%
7 | O=C(Cc1ccsc1)N1CCCC(c2n[nH]c3nccnc23)C1 (stereo not drawn) | -11.37%
8 | Cc1nc(C(C)C)ncc1C(=O)N1CCC(c2ccccc2C(=O)O)C1 (stereo not drawn) | -21.75%
9 | COc1c(C2CCCN2C(=O)c2ccc3c(c2)OCO3)c(C)nn1C (stereo not drawn) | 110.4%
10 | NC(=O)C1CN(C(=O)c2ccc(F)cc2)CCN1CCc1ccccc1 (stereo not drawn) | 127.4%
11 | CSc1nccc(-c2cccc(-c3ccn(CC4COCCO4)n3)c2)n1 (stereo not drawn) | -11.46%
12 | CS(=O)(=O)N1CCN(C(=O)c2ccco2)[C@H]2CS(=O)(=O)C[C@H]21 | -4.132%
13 | CSc1ncc(C(=O)N2C[C@H]3CC[C@@H]2CN(Cc2ccccc2)C3)cn1 | -11.56%
14 | COCCN(C)C[C@H]1C[C@H](CO)CN(C(=O)c2ccn(C)c(=O)c2)C1 | 59.73%
15 | CC(C)c1cc2c(O)nc(CSCC(=O)NCc3ccccn3)nc2s1 | -13.17%
16 | COCC1CN(C(=O)Cc2ccsc2)Cc2c1cnn2C (stereo not drawn) | -19.19%
17 | O=S1(=O)C[C@@H]2[C@H](C1)N(Cc1cc(Cl)cc(Cl)c1)CCN2CC1CC1 | 5.878%
18 | Cn1cc(C(=O)N2CCCN(c3cccnn3)CC2)c2ccccc21 | -6.467%
19 | CC(NC(=O)Cn1cccn1)c1ccc2c(c1)OCCCO2 (stereo not drawn) | -3.831%
20 | Cc1cc(C[C@@H]2COC[C@H]2NCc2ccc(Br)s2)on1.O=C(O)CC(O)(CC(=O)O)C(=O)O | -4.105%
21 | CN(CC(=O)NS(=O)(=O)c1ccc(F)cc1)Cc1ccccc1 | -17.38%
22 | O=C(O)C(F)(F)F.O=C([C@H]1CCCO1)N1CCN(CCn2cccn2)c2ncccc2C1 | 108.8%
23 | CN(C)CCN1CCOCC2(CCCN(C(=O)c3ccccn3)C2)C1.O=C(O)C(F)(F)F.O=C(O)C(F)(F)F (stereo not drawn) | -9.412%
24 | O=C(Cc1c[nH]c2ccccc12)NCC1CCN(Cc2c[nH]cn2)C1 (stereo not drawn) | -4.859%
25 | Cc1cc(S(=O)(=O)Nc2cccc(I)c2)sc1C(=O)O | 5.422%
26 | Cc1ccc(-c2nc(CC(=O)NCC3CCOC3)cs2)o1 (stereo not drawn) | 7.713%

Row | Structure (SMILES) | Percent Effect
27 | c1ccc(-c2cc(NCCCC3CCOC3)n3nccc3n2)cc1 (stereo not drawn) | -17.54%
28 | CC(C)NC(=O)N1CCCn2cnc(CO)c2C1.O=C(O)C(F)(F)F | 89.15%
29 | CN1CC(C(=O)NCCc2ccc3c(c2)OCCO3)CC1=O (stereo not drawn) | 92.09%
30 | COCCO[C@@H]1C[C@H]2CN(C(=O)c3cnccn3)CCN2C1 | -15.94%
31 | Cc1nc(CN2CCOC(CNc3cccnn3)C2)cs1 (stereo not drawn) | -1.722%
32 | Cc1nc(N)nc(C)c1Cc1nc(C2CC2)n[nH]1 | -31.49%
33 | c1cncc(-c2nnc(C3(c4ccc5c(c4)OCO5)CCOCC3)o2)c1 | 0.6275%
34 | CC(NS(C)(=O)=O)C(=O)N(C)Cc1csc(-c2ccccc2)n1 (stereo not drawn) | -10.17%
35 | COCCN1CCC2(CC1)COc1ccccc1S(=O)(=O)N(C)C2 | 110%
36 | Cn1cc(N2C(=O)CC[C@@H]3[C@H]2CCN3CCc2ccccc2)cn1.O=C(O)C(F)(F)F.O=C(O)C(F)(F)F | 83.57%
37 | Cc1nc2nc(C)c3c(=O)n(-c4ccn[nH]4)ccc3n2n1 | 1.096%
38 | COc1ccc(Br)cc1SCCC(N)=O | 101.3%
39 | c1cncc(NCCNC2CCSCC2)c1 | -10.95%
40 | CN(Cc1ccco1)C(=O)NCc1nnc2n1CCC2 | 1.808%
41 | O=C1O[C@@H]2CN(C3CCOCC3)C[C@@H]2N1CCc1cccc(Cl)c1 | -15.11%
42 | Cc1cccc(N2CCC3(CCN(Cc4ccccn4)CC3)CC2)n1.O=C(O)C(F)(F)F.O=C(O)C(F)(F)F | 8.022%
43 | Cc1ccccc1C1CCCN1Cc1ccc(S(=O)(=O)N(C)C)o1 (stereo not drawn) | 160.2%
44 | CN(CCO)Cc1nnc(C2CCN(CC(C)(C)C)CC2)n1C | 3.482%
45 | CN(C)C(C(=O)N1CCN(CC(F)(F)F)CC1)c1ccccc1F (stereo not drawn) | -7.118%
46 | COC(=O)NCC(=O)NCC(C)(C)c1cccc(Br)c1 | -15.07%
47 | CCCNC(=O)CNc1ccc2c(c1)N(C(=O)OC(C)(C)C)CCC2 | -19.09%
48 | CCCN1C[C@H]2CC[C@@H]1CN(c1nnc(C(C)C)s1)C2 | 100.1%
49 | C[C@@H]1CN(C2(C(=O)N3CCCCCC3)Cc3ccccc3C2)C[C@H](C)O1 | 10.21%
50 | O=C(COCC(F)(F)C(F)F)N1CCC2(CCCN(CC3CC3)C2=O)C1 (stereo not drawn) | -8.945%
51 | Cn1cc(C(=O)N2CCO[C@@H]3CN(C4CCC4)C[C@@H]3C2)cn1 | 99.44%
52 | N#CC1(NC(=O)COC(=O)Cn2cccn2)CCCC1 | 0.9044%

Row | Structure (SMILES) | Percent Effect
53 | CN(C)C(C(=O)N1CCN(CCn2cccc2)CC1)c1ccc(F)cc1 (stereo not drawn) | -11.45%
54 | O=C1CSc2ccccc2N1CC(=O)N1CCCCC1c1nccs1 (stereo not drawn) | 2.391%
55 | CC(C)C(NC(=O)c1ccc(Cl)cc1Cl)C(=O)Nc1ccn(C)n1 (stereo not drawn) | -7.418%
56 | Cc1ccc(C(=O)NC2CCN(C(=O)Nc3ccccn3)CC2)o1 | 4.828%
57 | O=C(O)c1ccc(S(=O)(=O)Nc2ccccc2CC(F)(F)F)c(F)c1 | -4.395%
58 | CO[C@@H]1CCN(Cc2nccs2)C[C@@H]1Cc1ccccc1.O=C(O)C(F)(F)F | -16.15%
59 | Cn1ccnc1CN1CCC2(CC1)CCN(Cc1ccoc1)C2.O=C(O)C(F)(F)F.O=C(O)C(F)(F)F | -4.24%
60 | CSC(C)(C)CNC(=O)NCCC1CCN(C)CC1 | 0.9558%
61 | CC(C)c1nccc(C2CC(=O)Nc3n[nH]c(C4CCC4)c32)n1 (stereo not drawn) | 111.7%
62 | CNC(=O)C1(CCCc2cccnc2)CCCCN1 (stereo not drawn) | -7.533%
63 | CCC(C(=O)NCc1ccncc1)N(c1ccccc1)S(C)(=O)=O (stereo not drawn) | -24.56%
64 | COc1ccc(CNC(=O)CCN2CCOC(C(F)(F)F)C2)cc1 (stereo not drawn) | -3.399%
65 | CC(=O)N1N=C(c2ccccc2)OC1C(=O)NCCc1ccc(C)cc1 (stereo not drawn) | 114.7%
66 | CN(C)CCN1C(=O)CO[C@@H]2CN(c3ncc(F)cn3)C[C@H]21 | -1.223%
67 | O=C1N(Cc2cccnc2)C[C@H]2CN(S(=O)(=O)c3ccccc3)CCN12 | -1.281%
68 | COCCNC(=O)c1sc(Nc2ccc(Cl)cn2)nc1C | 19.38%
69 | Cc1nn(C(C)C)c(C)c1S(=O)(=O)Nc1cccc(F)c1 | 2.276%
70 | C1CCC(c2nn3c(C4CCCO4)nnc3s2)C1 (stereo not drawn) | 94.06%
71 | CC(=O)Nc1nc(SCc2ccc3c(c2)OCO3)ns1 | 70.31%
72 | Cc1ccc(CN2CCc3nc(C(C)C)nc(O)c3CC2)s1 | 101.1%
73 | O[C@@H]1CN(c2nc3ccccc3o2)CC[C@H]1c1ccc2c(c1)OCO2 | 107.9%
74 | N#CC1(C(=O)NCCCNc2ccc(C(F)(F)F)cn2)CCCC1 | -0.7429%
75 | CC(C)c1nnc2n1CCN(C(=O)c1ccc(S(C)(=O)=O)cc1)C2 | -9.775%
76 | CCC1=NOC(CNCc2cnc(-c3ccccc3C)s2)C1 (stereo not drawn) | -1.087%
77 | Cc1ccc(N2CCCN(C(=O)C(C)OCC3CC3)CC2)nn1 (stereo not drawn) | -0.6%
78 | CCC(C)N(Cc1cccnc1)Cc1cc2c(cc1OC)OCO2 (stereo not drawn) | 6.738%

Row | Structure (SMILES) | Percent Effect
79 | O=C(c1cccc2c1OCO2)N1CCCC(n2cccn2)C1 (stereo not drawn) | 2.187%
80 | COc1cc(N2C[C@@H]3COC[C@]3(C(=O)NC3CC(F)(F)C3)C2)ncn1.O=C(O)C(F)(F)F | 12.94%
81 | CCc1nccn1-c1cncc(C2CCCN2CC(=O)N2CCCC2)n1 (stereo not drawn) | 115.3%
82 | O=c1[nH]nc2c(S(=O)(=O)N3CCCCCC3)cccn12 | 159%
83 | COCC(=O)N1CCCC(C(=O)N(C)CCCc2cnn(C)c2)C1 (stereo not drawn) | 14.99%
84 | CN(CCO)Cc1cc(=O)n2cc(Br)ccc2n1 | 0.309%
85 | C[C@@H]1CN(c2cccnn2)CC[C@@]1(O)C1CCOCC1 | 104.1%
86 | COc1cccc2c1OCC(CNC(=O)CSc1ccccn1)C2 (stereo not drawn) | -6.827%
87 | Cc1cncc(C(=O)N2CCO[C@H]3[C@H](Oc4ccccn4)CC[C@@H]32)c1.O=C(O)C(F)(F)F.O=C(O)C(F)(F)F | -8.484%
88 | Cc1nc(CNC(=O)NC2CCN(c3ncccc3Cl)C2)oc1C (stereo not drawn) | -13.94%
89 | Cc1cccc(N2CCOCC3(C2)CN(c2cncnc2)C(=O)CO3)n1 (stereo not drawn) | 105.8%
90 | CCn1ccnc1CN1CCC(CCC(=O)Nc2ccccc2Cl)CC1 | 11.39%
91 | CC(CNC(=O)N1CCC(CO)CC1)Cc1cccs1 (stereo not drawn) | -8.447%
92 | Cc1cccc(N2CCOCC3(C2)CN(c2cccnc2)C(=O)CO3)n1 (stereo not drawn) | 106.1%
93 | Cl.O=C(NC[C@@]1(COc2cnccn2)C[C@@H](O)[C@@H](O)C1)C1CCOCC1 | -6.345%
94 | CC(C)Oc1ccc(C(=O)NCc2ccnc(N3CCCC3)c2)cn1 | 1.854%
95 | COc1ccc(CNCC2CNc3ccnn3C2)cn1 (stereo not drawn) | 96.76%
96 | COc1ccc(Oc2cccc(C#N)n2)cc1CN1CCCC1 | -5.576%
97 | CC(C)OCCN(Cc1cccc(O)c1)C1CCC(O)CC1 (stereo not drawn) | -9.741%
98 | CCS(=O)(=O)c1ccc2c(c1)OCCO2 | -1.362%
99 | CC(C1CC1)N(C(=O)CNc1ccc(C#N)cc1)C1CC1 (stereo not drawn) | -11.75%
100 | CC(C)N(C)Cc1cn2c(n1)CN(C(=O)Cc1ccsc1)CC2.O=C(O)C(F)(F)F | -0.9088%
101 | CN(CC(=O)Nc1cccnc1)CC1CCCN1c1cccnn1 (stereo not drawn) | -11.55%
102 | O=S(=O)(c1cccnc1)N1CCCC1COc1ccccc1 (stereo not drawn) | -14.29%
103 | N#Cc1cccnc1NCCNC(=O)N1CCSCC1 | -7.557%

From ChEMBL document CHEMBL3988442, “University of Dundee, Small-Polar-MMV Screening Library” (2021)
